# Experimental data reported in PubChem BioAssay (NCI).
# The panel holds about 79,000 compounds, 15% with a hit somewhere; the sample as a whole holds those more often. Values without a mark were called inactive. Active and inactive are the calls of the source. No stated cut-off is given here; in the data, active means growth inhibition above about 70%; inactive means the rest.
# How the values were obtained:
# [1] = NCI Yeast Anticancer Drug Screen. Data for the rad50 strain (AID 155);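 further: 0% = growth of vehicle-only cultures of the same strain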; conditions: S. cerevisiae rad50 strain growth inhibition; at 50.0 µM; hits give high values
# Method in brief: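 DNA repair mutant yeast, compound exposure, growth read-out; inhibition is taken relative to vehicle.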
# [2] = NCI Yeast Anticancer Drug Screen. Data for the mec2-1 strain (AID 157); conditions: S. cerevisiae mec2-1 strain, at 50.0 µM, hits give high values
# Method in brief: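 Mutant yeast (mec2-1) grown with compound; growth inhibition relative to vehicle control reported.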
# [3] = NCI Yeast Anticancer Drug Screen. Data for the sgs1 mgt1 strain (AID 161);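 further: 0% = growth of cultures given vehicle only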; conditions: S. cerevisiae sgs1 mgt1 strain, at 50.0 µM, hits give high values
# Method in brief: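 Growth of a repair-deficient yeast mutant was monitored after compound treatment and expressed as inhibition relative to vehicle-treated cultures.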
# [4] = NCI Yeast Anticancer Drug Screen. Data for the cln2 rad14 strain (AID 165);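 further: 0% = growth equal to vehicle treated cultures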; conditions: S. cerevisiae cln2 rad14 strain, at 50.0 µM, hits give high values
# Method in brief: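 Readout is yeast growth inhibition versus vehicle-treated controls, using a strain with cln2 and rad14 alterations exposed to compound.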
# [5] = NCI Yeast Anticancer Drug Screen. Data for the bub3 strain (AID 167); conditions: S. cerevisiae bub3 mutant strain, at 50.0 µM, hits give high values
# Method in brief: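 In this screen, a yeast mutant lacking normal mitotic checkpoint function is challenged with compound. Relative growth versus vehicle gives the inhibition value.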
# [6] = NCI Yeast Anticancer Drug Screen. Data for the mlh1 rad18 strain (AID 175); conditions: S. cerevisiae mlh1 rad18 strain growth inhibition; at 50.0 µM; hits give high values
# Method in brief: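 Genetically defined yeast (DNA repair-deficient) exposed to compounds; growth inhibition determined relative to vehicle.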
SMILES,growth inhibition [1],growth inhibition [2],growth inhibition [3],growth inhibition [4],growth inhibition [5],growth inhibition [6]
CCO[C@H]1OC(=O)[C@@H]2C(c3ccc([N+](=O)[O-])cc3)=NO[C@H]12,-12%,-32.5%,-12.9%,2.7%,4.85%,-29.8%
C1=C2CCc3ccc(o3)CCC(=C1)O2,7.55%,14.8%,10.2%,-23.7%,-0.05%,1.35%
CC(=O)Oc1cccc2c(/C=N/NC(N)=S)ncc(C)c12,87.6% (active),78.3% (active),86.7% (active),83.5% (active),84.6% (active),90.3% (active)
NNC(=O)CC(N)C(N)=O (stereo unspecified),-4.1%,3.5%,-3.25%,13.3%,27.4%,16.5%
C=C1C(=O)O[C@@H]2/C=C(/C)[C@@H](OC(C)=O)C/C=C(\C)C(O)[C@@H](OC(=O)/C(C)=C\C)C12 (stereo partly specified),17.4%,-0.2%,22.5%,9.1%,12.6%,-50.4%
O=C1NC(=O)C(c2ccc(Cl)cc2)(c2cccc(Cl)c2)N1 (stereo unspecified),11.1%,-16.5%,18.3%,-11.8%,5.9%,-5.9%
CCN(CC)CC(O)Cn1cnc2c(SC)ncnc21 (stereo unspecified),-0.75%,0.6%,-2.95%,5.5%,4.5%,-1.9%
Oc1ccc2ccccc2c1CNC1CCCCC1,-9.05%,-18.9%,-9.05%,-26.1%,29.7%,-26.6%
O=C(Nc1ccccc1C(=O)N/N=C/c1cccc(O)c1)c1ccccc1,9.5%,24.8%,12.9%,-20%,34.5%,4.55%
O=Cc1c2c(cc3c1CC1(C3)Cc3cc4c(c(C=O)c3C1)CCCC4)CCCC2,5.25%,11.6%,4.4%,25.3%,17.3%,25.1%
COc1ccc(/C=C2\Cc3ccccc3C2=O)cc1OC,-0.05%,-10.2%,-9.85%,8.25%,-25.4%,-1.5%
CC(O)CC(C)CO (stereo unspecified),23.1%,-20.3%,-9.5%,-55.5%,15.2%,18%
N#Cc1c(-c2ccccc2)cc(-c2ccc(Cl)cc2)[nH]c1=S,5.3%,8.2%,-19.1%,20.5%,42.2%,4.65%
COc1ccc(CCc2ccc(Cl)cc2)cc1,6.35%,6.3%,-5.9%,15.5%,-17.6%,-4.5%
COc1ccc(NC(=O)COC(=O)c2cccc3c(=O)c4ccccc4[nH]c23)cc1,43.4%,41.2%,27.4%,23.2%,21.2%,48.6%
Ic1ccc(-c2ccccc2)cc1,-2.95%,-7.7%,12.1%,-57.7%,34%,29.7%
CC(C)NC1(N(C)C)N=C(N(C)C)N=C(N(C)C)O1 (stereo unspecified),-3.65%,-2.7%,2.75%,27%,9.5%,-1.25%
NC(=S)Nc1ccccc1-c1ccccc1,36.2%,13.8%,25%,-6.9%,32.5%,33.2%
COc1ccc(S(=O)(=O)Nc2cccc(C(F)(F)F)c2)cc1,99% (active),99.7% (active),99.5% (active),98.5% (active),99.3% (active),99.5% (active)
COC(=O)C#Cc1cccc(OC)c1OC,22.1%,14.9%,22.9%,-31.2%,12.3%,10.2%
C=CCCCCCCCCC(=O)NCc1ccncc1,56.2%,29.2%,59.5%,50.4%,41.7%,86.7% (active)
